Results reported in PubChem BioAssay.
Several values for one entry are separate records, joined by “and”; a condition that tells them apart may be missing. Identical values can stand only once. Activity calls are given as the source filed them.

Legend:
[1] = anti-His antibody binders, primary screen, artefact control for SMM control protein annotation, biochemical, small-molecule microarray, 635 nm fluorescence (AID 1128); settings: anti-His Alexa647 antibody binding, higher = more signal;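 note: score merges feature fluorescence with signal-to-noise for each printed compound spot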
[2] = system: Human papillomavirus type 1a E7 protein (residues 1-88); test: HPV1a E7 small-molecule binders, primary screen, biochemical, small-molecule microarray, residues 1-88, 635 nm (AID 1129); settings: small-molecule microarray binding, fluorescence 635 nm; higher = more signal
[3] = target: Focal adhesion kinase 1 (Homo sapiens) (UniProt Q05397); test: small-molecule microarray binders of FAK, primary screen, biochemical, 635/667 nm fluorescence, BSA, DTT (AID 1130); settings: PTK2 binding, 635 nm fluorescence, higher = more signal;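 note: composite of spot emission at 667 nm and signal to noise over triplicate slides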
Chain of Focal adhesion kinase 1 (Homo sapiens) (Q05397 whole entry, looked up): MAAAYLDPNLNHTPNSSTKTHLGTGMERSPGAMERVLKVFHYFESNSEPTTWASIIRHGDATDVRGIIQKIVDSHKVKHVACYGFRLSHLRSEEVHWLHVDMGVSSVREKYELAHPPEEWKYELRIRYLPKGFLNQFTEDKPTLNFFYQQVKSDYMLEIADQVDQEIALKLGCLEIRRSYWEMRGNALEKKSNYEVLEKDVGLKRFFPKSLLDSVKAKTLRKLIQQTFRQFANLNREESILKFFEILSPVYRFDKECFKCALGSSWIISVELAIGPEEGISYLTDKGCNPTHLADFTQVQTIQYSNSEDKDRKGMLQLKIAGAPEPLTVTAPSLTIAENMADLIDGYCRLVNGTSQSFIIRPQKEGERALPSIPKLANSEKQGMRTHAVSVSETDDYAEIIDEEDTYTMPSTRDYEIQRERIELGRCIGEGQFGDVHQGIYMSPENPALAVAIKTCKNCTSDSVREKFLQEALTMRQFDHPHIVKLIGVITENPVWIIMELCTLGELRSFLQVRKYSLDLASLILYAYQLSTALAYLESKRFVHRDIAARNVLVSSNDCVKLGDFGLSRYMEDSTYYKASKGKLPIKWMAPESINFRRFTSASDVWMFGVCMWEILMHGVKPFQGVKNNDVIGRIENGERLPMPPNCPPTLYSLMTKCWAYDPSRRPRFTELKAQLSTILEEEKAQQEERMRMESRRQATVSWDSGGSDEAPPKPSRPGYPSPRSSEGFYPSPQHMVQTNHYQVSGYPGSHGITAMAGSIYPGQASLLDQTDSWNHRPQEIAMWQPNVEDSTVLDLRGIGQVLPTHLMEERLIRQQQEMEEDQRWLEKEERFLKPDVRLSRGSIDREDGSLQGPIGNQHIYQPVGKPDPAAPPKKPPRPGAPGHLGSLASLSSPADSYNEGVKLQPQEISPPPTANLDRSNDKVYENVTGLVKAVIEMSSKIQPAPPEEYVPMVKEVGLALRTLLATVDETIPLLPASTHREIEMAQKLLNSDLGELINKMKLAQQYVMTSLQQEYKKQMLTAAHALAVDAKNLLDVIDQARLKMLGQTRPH

[4] = system: Fibrinogen (Alexa647-labelled); test: fibrinogen binders on compound microarrays, profiling panel, artefact control for SMM control-protein annotation, biochemical, small-molecule microarray, 635/667 nm fluorescence (AID 1131); settings: fibrinogen-A647 binding fluorescence, higher = more signal;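 note: z-score merges 667 nm fluorescence with per-spot signal-to-noise over triplicate slides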
[5] = target: Follistatin (Homo sapiens) (UniProt P19883); test: follistatin binders on small-molecule microarrays, primary screen, biochemical, small-molecule microarray, 635/667 nm fluorescence (AID 1132); settings: FST binding, 635 nm fluorescence, higher = more signal
Chain of Follistatin (Homo sapiens) (P19883 whole entry, looked up): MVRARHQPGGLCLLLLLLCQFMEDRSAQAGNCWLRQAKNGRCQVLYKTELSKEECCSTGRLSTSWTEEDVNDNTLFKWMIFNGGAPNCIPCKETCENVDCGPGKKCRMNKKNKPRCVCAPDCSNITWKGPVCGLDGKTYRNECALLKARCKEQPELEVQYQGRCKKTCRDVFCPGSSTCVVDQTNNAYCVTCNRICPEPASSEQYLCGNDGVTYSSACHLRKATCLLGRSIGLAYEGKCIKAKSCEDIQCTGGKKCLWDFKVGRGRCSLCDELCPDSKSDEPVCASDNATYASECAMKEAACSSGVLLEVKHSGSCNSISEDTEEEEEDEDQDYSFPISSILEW

[6] = target: Fibroblast growth factor 2 (Homo sapiens) (UniProt P09038); test: FGF2 binders on small-molecule microarrays, primary screen, biochemical, small-molecule microarray, 635/667 nm fluorescence (AID 1133); settings: small-molecule microarray binding, FGF2, fluorescence 635/667; higher = more signal
Chain of Fibroblast growth factor 2 (Homo sapiens) (P09038 whole entry, looked up): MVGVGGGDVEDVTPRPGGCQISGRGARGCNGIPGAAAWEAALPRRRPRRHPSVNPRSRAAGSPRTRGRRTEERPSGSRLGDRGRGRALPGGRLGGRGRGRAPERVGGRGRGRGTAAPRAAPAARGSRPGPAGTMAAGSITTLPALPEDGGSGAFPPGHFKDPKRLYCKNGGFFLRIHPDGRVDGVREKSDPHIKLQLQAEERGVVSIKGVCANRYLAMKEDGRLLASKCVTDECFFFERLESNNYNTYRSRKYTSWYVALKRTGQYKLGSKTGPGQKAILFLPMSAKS

[7] = mitochondrial membrane potential change in A549 cells, profiling panel, cell-based, JC-1 fluorescence, basal, 24 h, 100 nL (AID 1138); settings: higher = more signal;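 note: A549 lung adenocarcinoma cells under basal conditions with no added stimulus; test concentration not given here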
Lefty1 = Lefty1 binders on small-molecule microarrays, primary screen, biochemical, small-molecule microarray, 635/667 nm fluorescence (AID 1139); settings: small-molecule microarray binding, fluorescence 635/667; higher = more signal
[8] = system: wheat germ agglutinin (Triticum aestivum), Alexa647-labelled; test: wheat germ agglutinin binders on compound microarrays, profiling panel, artefact control for SMM control-protein annotation, biochemical, small-molecule microarray, 635/667 nm fluorescence (AID 1140); settings: WGA-A647 binding, 635 nm fluorescence, higher = more signal;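 note: score merges 667 nm feature emission with signal to noise over triplicate slides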
[9] = target: Luciferin 4-monooxygenase (Photinus pyralis) (UniProt P08659); test: firefly luciferase enzyme inhibitors, primary screen, biochemical, luminescence, purified enzyme, 2006 set (AID 1141); settings: SteadyGlo luminescence, 30 min; higher = more signal, called active from +8 up or from −8 down unless noted;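 note: cell-free assay with purified firefly luciferase at 100 ng per well in PBS; test concentration not given here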
Chain of Luciferin 4-monooxygenase (Photinus pyralis) (P08659 whole entry, looked up): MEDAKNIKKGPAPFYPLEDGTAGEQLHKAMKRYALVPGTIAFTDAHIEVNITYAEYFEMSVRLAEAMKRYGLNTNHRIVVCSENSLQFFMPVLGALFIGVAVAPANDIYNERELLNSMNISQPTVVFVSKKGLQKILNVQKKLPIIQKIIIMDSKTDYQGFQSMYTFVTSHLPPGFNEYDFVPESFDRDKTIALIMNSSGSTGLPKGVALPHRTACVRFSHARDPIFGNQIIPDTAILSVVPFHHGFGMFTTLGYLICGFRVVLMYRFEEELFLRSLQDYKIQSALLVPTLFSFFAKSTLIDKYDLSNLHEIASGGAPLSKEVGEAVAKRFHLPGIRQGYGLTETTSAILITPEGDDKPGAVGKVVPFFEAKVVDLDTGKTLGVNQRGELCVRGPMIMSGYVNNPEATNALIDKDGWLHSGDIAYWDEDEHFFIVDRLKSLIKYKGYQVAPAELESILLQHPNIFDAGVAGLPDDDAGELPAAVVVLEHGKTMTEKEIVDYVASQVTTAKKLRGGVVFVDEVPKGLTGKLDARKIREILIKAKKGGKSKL

`O=P(c1ccccc1)(c1ccccc1)N1CC2(CC2)CC(O)(c2ccccc2)C1` (stereo not given) gave a composite z-score [1] of 1.11, a composite z-score [2] of 0.805 and a composite z-score [3] of 1.26. It also gave a composite z-score [4] of 0.77, a composite z-score [5] of -0.541 and a composite z-score [6] of -0.955. The z-score [7] was 0.542, the composite z-score (Lefty1) was -1.17 and the composite z-score [8] was 0.546. For the same compound, the z-score [9] was 2.44 (inactive).
In the case of `CCCC[C@@H]1C[C@H]1[C@@H](NP(=O)(c1ccccc1)c1ccccc1)c1ccc(Cl)cc1`, the composite z-score [1] is reported as 1.23, the composite z-score [2] is reported as -0.212 and the composite z-score [3] is reported as 0.343. It also gave a composite z-score [4] of -0.741, a composite z-score [5] of -1.38 and a composite z-score [6] of -0.748. It also gave a z-score [7] of 0.179, a composite z-score (Lefty1) of -1.83 and a composite z-score [8] of 0.319. For the same compound, the z-score [9] was 0.183 (inactive).
`CN1CCC(c2ccc(CO)cc2)=CC1c1cccs1` (stereo not given) showed a composite z-score [1] of 0.399, a composite z-score [2] of -0.668 and a composite z-score [3] of 0.903. It also gave a composite z-score [4] of -0.28, a composite z-score [5] of 0.699 and a composite z-score [6] of 0.0576. It also gave a z-score [7] of 0.389, a composite z-score (Lefty1) of 1.35 and a composite z-score [8] of 0.244. The z-score [9] was -1.16 (inactive).
`CCCc1cc2c(n1Cc1ccco1)C(C)C1CN(C(=O)c3ccccc3)C(C)(C(=O)OC)C21` (stereo not given) showed a composite z-score [1] of 1.7, a composite z-score [2] of 0.806 and a composite z-score [3] of 0.307. It also gave a composite z-score [4] of 0.717, a composite z-score [5] of 1.13 and a composite z-score [6] of -0.0321. The z-score [7] was -0.0794, the composite z-score (Lefty1) was 0.494 and the composite z-score [8] was 1.29. For the same compound, the z-score [9] was -7.6 (inactive).
For `OCc1ccc(C2=CC(c3cccs3)N(Cc3cccc(OC(F)(F)F)c3)CC2)cc1` (stereo not given), the composite z-score [1] was 2.04, the composite z-score [2] was -0.38 and the composite z-score [3] was 0.147. For the same compound, the composite z-score [4] was -0.365, the composite z-score [5] was 0.663 and the composite z-score [6] was 0.108. For the same compound, the z-score [7] was 0.944, the composite z-score (Lefty1) was 0.704 and the composite z-score [8] was 0.173. The z-score [9] was -1.26 (inactive).
Work on `COC(=O)NCC=Cc1nc(CCC=CC(=O)O[C@H]2CC3CC(=O)O[C@@H](C=CCC(C)C)C[C@@H]4CC[C@H](C)[C@@H](C[C@@H](OC)C[C@H](C2)O3)O4)co1` yielded a composite z-score [1] of -0.106, a composite z-score [2] of -1.42 and a composite z-score [3] of -0.422. It also gave a composite z-score [4] of -1.2, a composite z-score [5] of -0.822 and a composite z-score [6] of -0.43. For the same compound, the z-score [7] was 1.88, the composite z-score (Lefty1) was -0.422 and the composite z-score [8] was -0.777. The z-score [9] was -0.0363 (inactive).
With `COC(=O)C1(C)C=C2C(=C(C)C(=O)C2C)CN1` (stereo not given) the composite z-score [1] was 0.207, the composite z-score [2] was 0.111 and the composite z-score [3] was 0.885. The composite z-score [4] was -1.52, the composite z-score [5] was -0.0995 and the composite z-score [6] was -0.755. For the same compound, the z-score [7] was -1.82, the composite z-score (Lefty1) was -0.868 and the composite z-score [8] was -0.0605. The z-score [9] was 2.34 (inactive).
With `CN1CCc2nc(CO)c(CO)cc2C1` the composite z-score [1] was 1.08, the composite z-score [2] was 0.635 and the composite z-score [3] was 0.11. It also gave a composite z-score [4] of 0.291, a composite z-score [5] of 0.398 and a composite z-score [6] of 0.576. The z-score [7] was 1.02, the composite z-score (Lefty1) was 0.263 and the composite z-score [8] was -0.0298. For the same compound, the z-score [9] was -0.529 (inactive).
`CCc1cc2c(nc1CC)CCN(CCC(C)=NOC)C2` showed a composite z-score [1] of 3.12, a composite z-score [2] of 0.422 and a composite z-score [3] of -0.128. It also gave a composite z-score [4] of -0.15, a composite z-score [5] of 1.24 and a composite z-score [6] of 0.294. For the same compound, the z-score [7] was 0.268, the composite z-score (Lefty1) was 0.861 and the composite z-score [8] was -0.141. For the same compound, the z-score [9] was -0.773 (inactive).
Compound `C[C@@H]1Cc2c(cnc3c2CN(C)CC3)CO1` has a composite z-score [1] of -0.528, a composite z-score [2] of -0.336 and a composite z-score [3] of 0.391. The composite z-score [4] was -0.383, the composite z-score [5] was 0.783 and the composite z-score [6] was 0.664. It also gave a z-score [7] of 0.0621, a composite z-score (Lefty1) of 1.27 and a composite z-score [8] of -0.23. The z-score [9] was -0.345 (inactive).
For `COC(=O)[C@H]1[C@@H](O)[C@@]2(O)c3c(OC)cc(OC)cc3O[C@@]2(c2ccc(OC)cc2)[C@@H]1c1ccccc1`, the composite z-score [1] was 0.287, the composite z-score [2] was 0.741 and the composite z-score [3] was 0.153. The composite z-score [4] was 0.323, the composite z-score [5] was 0.53 and the composite z-score [6] was 0.4. It also gave a z-score [7] of 0.862, a composite z-score (Lefty1) of 0.614 and a composite z-score [8] of 0.0623. The z-score [9] was -1.13 (inactive).
Compound `C=C(CC1(CNP(=O)(c2ccccc2)c2ccccc2)CC1)c1ccccc1` has a composite z-score [1] of 0.679, a composite z-score [2] of 0.626 and a composite z-score [3] of 0.0728. The composite z-score [4] was 0.126, the composite z-score [5] was -0.274 and the composite z-score [6] was -0.639. For the same compound, the z-score [7] was 1.23, the composite z-score (Lefty1) was -0.742 and the composite z-score [8] was 0.11. For the same compound, the z-score [9] was 2.19 (inactive).
In the case of `CC1N(P(=O)(c2ccccc2)c2ccccc2)CC(O)(c2ccccc2)CC12CC2` (stereo not given), the composite z-score [1] is reported as 1.12 and 1.33, the composite z-score [2] is reported as 0.773 and 0.537 and the composite z-score [3] is reported as 1.39 and 0.264. For the same compound, the composite z-score [4] was -0.817 and 0.653, the composite z-score [5] was -1.07 and -0.0739 and the composite z-score [6] was -1.02 and -0.642. The z-score [7] was 0.158 and 0.776, the composite z-score (Lefty1) was -1.48 and -1.47 and the composite z-score [8] was -0.322 and 0.637. The z-score [9] was 2.42 (inactive) and 2.44 (inactive).
With `COC(=O)[C@@]1(Cc2ccccc2)[C@H]2c3cc(C(=O)N(C)C)[nH]c3C[C@H]2CN1C(=O)c1ccccc1` the composite z-score [1] was 0.523, the composite z-score [2] was -1.26 and the composite z-score [3] was -0.206. The composite z-score [4] was -0.0736, the composite z-score [5] was -0.426 and the composite z-score [6] was -0.387. The z-score [7] was 0.825, the composite z-score (Lefty1) was -1.29 and the composite z-score [8] was -0.09. For the same compound, the z-score [9] was 2.27 (inactive).
Compound `CCCC=C(CCC)[C@@H](NP(=O)(c1ccccc1)c1ccccc1)c1ccccc1` has a composite z-score [1] of 0.0583, a composite z-score [2] of 1.03 and a composite z-score [3] of 0.206. It also gave a composite z-score [4] of 0.819, a composite z-score [5] of 0.139 and a composite z-score [6] of 0.407. For the same compound, the z-score [7] was 1.23, the composite z-score (Lefty1) was 0.169 and the composite z-score [8] was 0.207. The z-score [9] was 1.19 (inactive).
In the case of `C[C@H]1O[C@H]2C3=C(C(=O)[C@@H]4O[C@@H]4[C@@H]3O)[C@@H]1[C@@H]1[C@@H](C)OC=C3[C@@H](O)[C@H]4O[C@H]4C(=O)[C@]312`, the composite z-score [1] is reported as -0.652, the composite z-score [2] is reported as -0.539 and the composite z-score [3] is reported as -0.27. For the same compound, the composite z-score [4] was -0.727, the composite z-score [5] was -0.72 and the composite z-score [6] was -0.0771. It also gave a z-score [7] of 0.344, a composite z-score (Lefty1) of -0.235 and a composite z-score [8] of 0.202. The z-score [9] was -1.61 (inactive).
